# In paper PMC7862700, “An all-to-all approach to the identification of sequence-specific readers for epigenetic DNA modifications on cytosine”:
# Legend:
# Experiment in all cases: DAPPL (digital affinity profiling via proximity ligation, sequencing); 10 mM Tris-HCl pH 7.5, 50 mM NaCl, 1 mM DTT, 4% glycerol, room temperature, 30 min; GST-TFs on glutathione beads, 16-mer random dsDNA library, 0.1% formaldehyde crosslink after washing; high values mean tight binding
# FLI1 = target: T1, FLI1 (Homo sapiens, UniProt Q01543 1-452); conditions: protein: recombinant; tags: N-terminal GST; dsDNA, one strand shown
# T1 sequence: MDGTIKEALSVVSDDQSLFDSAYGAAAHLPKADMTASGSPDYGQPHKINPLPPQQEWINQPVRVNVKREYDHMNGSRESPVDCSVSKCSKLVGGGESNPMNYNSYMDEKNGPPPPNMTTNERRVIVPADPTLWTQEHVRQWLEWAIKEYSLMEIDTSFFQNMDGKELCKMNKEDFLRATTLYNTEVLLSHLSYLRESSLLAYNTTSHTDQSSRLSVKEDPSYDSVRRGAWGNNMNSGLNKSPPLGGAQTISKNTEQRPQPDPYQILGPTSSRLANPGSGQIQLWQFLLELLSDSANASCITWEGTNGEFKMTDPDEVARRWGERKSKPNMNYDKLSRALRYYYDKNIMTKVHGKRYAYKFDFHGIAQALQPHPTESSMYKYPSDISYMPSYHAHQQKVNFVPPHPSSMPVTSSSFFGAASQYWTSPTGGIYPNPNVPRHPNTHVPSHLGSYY
# In short: (§1)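 In yeast, human transcription factors were expressed with a GST fusion, then pulled down on glutathione beads and given DNA barcodes. Pooled with a tag-only sample, they were exposed to 200 nmole of a 16-mer random double-stranded DNA library (Tris/NaCl/DTT/glycerol buffer, room temperature, 30 min), washed, crosslinked with 0.1% formaldehyde, proximity-ligated using BsaI/T4 ligase for 1 h at 37 °C, PCR-amplified and read on an Illumina NextSeq500. Each hexamer's frequency of reads for a factor, divided by the matching frequency for the tag-only sample, gives the binding signal.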
# ELK1 = target: T2, ELK1 (Homo sapiens, UniProt P19419 1-428); conditions: protein: recombinant; tags: N-terminal GST; dsDNA, one strand shown
# T2 sequence: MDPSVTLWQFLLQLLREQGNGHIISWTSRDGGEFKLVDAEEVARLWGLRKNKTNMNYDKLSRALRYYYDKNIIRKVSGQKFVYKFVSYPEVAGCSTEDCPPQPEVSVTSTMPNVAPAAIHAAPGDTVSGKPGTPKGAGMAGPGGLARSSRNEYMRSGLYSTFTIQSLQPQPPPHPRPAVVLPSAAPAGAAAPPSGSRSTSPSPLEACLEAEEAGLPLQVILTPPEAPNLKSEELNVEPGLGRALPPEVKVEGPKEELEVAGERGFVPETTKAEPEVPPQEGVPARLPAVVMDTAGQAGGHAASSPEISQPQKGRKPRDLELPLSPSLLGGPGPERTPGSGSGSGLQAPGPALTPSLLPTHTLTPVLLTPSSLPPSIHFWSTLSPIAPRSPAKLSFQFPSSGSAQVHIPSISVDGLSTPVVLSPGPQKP
# In short: as §1
# GABPA = target: T3, GABPA (Homo sapiens, UniProt Q06546 1-454); conditions: protein: recombinant; tags: N-terminal GST; dsDNA, one strand shown
# T3 sequence: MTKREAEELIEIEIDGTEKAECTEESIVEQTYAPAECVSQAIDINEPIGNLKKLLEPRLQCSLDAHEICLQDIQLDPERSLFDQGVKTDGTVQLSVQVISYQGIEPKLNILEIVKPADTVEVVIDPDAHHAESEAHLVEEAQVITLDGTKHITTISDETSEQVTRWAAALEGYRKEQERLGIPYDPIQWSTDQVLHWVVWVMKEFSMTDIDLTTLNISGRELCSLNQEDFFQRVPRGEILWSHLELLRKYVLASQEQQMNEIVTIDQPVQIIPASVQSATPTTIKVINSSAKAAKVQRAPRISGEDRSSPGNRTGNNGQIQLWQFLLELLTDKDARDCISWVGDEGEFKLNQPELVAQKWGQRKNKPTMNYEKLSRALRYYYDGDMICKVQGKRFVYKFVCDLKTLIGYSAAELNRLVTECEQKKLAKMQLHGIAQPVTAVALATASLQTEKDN
# In short: as §1
# ERG = target: T4, ERG (Homo sapiens, UniProt P11308 1-479); conditions: protein: recombinant; tags: N-terminal GST; dsDNA, one strand shown
# T4 sequence: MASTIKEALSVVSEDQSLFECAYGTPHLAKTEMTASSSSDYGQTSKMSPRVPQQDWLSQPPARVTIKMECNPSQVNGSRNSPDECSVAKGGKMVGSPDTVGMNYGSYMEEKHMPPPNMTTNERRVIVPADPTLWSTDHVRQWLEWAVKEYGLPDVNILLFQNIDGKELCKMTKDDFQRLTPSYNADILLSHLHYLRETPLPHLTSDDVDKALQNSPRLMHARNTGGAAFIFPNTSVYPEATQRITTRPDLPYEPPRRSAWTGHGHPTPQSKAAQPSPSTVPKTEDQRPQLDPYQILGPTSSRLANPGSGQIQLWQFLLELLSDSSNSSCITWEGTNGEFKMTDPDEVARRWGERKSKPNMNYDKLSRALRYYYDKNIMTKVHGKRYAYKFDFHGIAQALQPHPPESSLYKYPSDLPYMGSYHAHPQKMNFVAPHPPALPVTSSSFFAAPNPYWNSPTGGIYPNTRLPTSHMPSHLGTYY
# In short: as §1
# ELF1 = ELF1 (Homo sapiens, UniProt P32519 1-619); conditions: protein: recombinant; tags: N-terminal GST; dsDNA, one strand shown
# In short: as §1
# EHF = target: T5, EHF (Homo sapiens, UniProt Q9NZC4 1-300); conditions: protein: recombinant; tags: N-terminal GST; dsDNA, one strand shown
# T5 sequence: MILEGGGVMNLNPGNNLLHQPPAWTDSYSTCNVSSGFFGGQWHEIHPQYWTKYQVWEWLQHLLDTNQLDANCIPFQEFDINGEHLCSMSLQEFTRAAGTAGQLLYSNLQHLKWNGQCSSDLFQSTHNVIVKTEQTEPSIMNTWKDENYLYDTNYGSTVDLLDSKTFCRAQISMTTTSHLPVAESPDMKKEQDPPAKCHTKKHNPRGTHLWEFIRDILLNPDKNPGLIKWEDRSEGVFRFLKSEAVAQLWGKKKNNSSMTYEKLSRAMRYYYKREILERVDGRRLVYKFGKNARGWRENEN
# In short: as §1
# SPI1 = SPI1 (Homo sapiens, UniProt P17947 1-270); conditions: protein: recombinant; tags: N-terminal GST; dsDNA, one strand shown
# In short: as §1
# SPIB = SPIB (Homo sapiens, UniProt Q01892 1-262); conditions: protein: recombinant; tags: N-terminal GST; dsDNA, one strand shown
# In short: as §1
# ELK3 = target: T6, ELK3 (Homo sapiens, UniProt P41970 1-407); conditions: protein: recombinant; tags: N-terminal GST; dsDNA, one strand shown
# T6 sequence: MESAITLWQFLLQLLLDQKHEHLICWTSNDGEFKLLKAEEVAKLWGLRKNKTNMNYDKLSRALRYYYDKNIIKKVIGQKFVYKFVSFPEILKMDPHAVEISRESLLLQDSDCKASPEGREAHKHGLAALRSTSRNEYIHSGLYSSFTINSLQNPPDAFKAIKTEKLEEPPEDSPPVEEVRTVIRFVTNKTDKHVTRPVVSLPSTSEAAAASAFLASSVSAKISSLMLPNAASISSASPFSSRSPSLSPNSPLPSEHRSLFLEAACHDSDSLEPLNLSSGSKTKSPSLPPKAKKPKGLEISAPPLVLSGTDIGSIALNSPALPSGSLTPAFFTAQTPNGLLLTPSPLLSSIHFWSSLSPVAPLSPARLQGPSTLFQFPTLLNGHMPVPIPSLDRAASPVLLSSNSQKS
# In short: as §1
# FEV = target: T7, FEV (Homo sapiens, UniProt Q99581 1-238); conditions: protein: recombinant; tags: N-terminal GST; dsDNA, one strand shown
# T7 sequence: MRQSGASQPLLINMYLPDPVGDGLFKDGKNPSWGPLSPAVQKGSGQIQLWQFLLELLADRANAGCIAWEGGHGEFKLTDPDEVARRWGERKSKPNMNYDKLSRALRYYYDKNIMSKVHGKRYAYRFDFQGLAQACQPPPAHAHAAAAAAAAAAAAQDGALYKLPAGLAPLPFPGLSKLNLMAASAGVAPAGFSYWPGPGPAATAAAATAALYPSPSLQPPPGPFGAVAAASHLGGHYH
# In short: as §1
# ETV5 = ETV5 (Homo sapiens, UniProt P41161 1-510); conditions: protein: recombinant; tags: N-terminal GST; dsDNA, one strand shown
# In short: as §1
# HSF1 = HSF1 (Homo sapiens, UniProt Q00613 1-529); conditions: protein: recombinant; tags: N-terminal GST; chain copies: 3; dsDNA, one strand shown
# In short: as §1
# SPIC = target: T8, SPIC (Homo sapiens, UniProt Q8N5J4 1-248); conditions: protein: recombinant; tags: N-terminal GST; dsDNA, one strand shown
# T8 sequence: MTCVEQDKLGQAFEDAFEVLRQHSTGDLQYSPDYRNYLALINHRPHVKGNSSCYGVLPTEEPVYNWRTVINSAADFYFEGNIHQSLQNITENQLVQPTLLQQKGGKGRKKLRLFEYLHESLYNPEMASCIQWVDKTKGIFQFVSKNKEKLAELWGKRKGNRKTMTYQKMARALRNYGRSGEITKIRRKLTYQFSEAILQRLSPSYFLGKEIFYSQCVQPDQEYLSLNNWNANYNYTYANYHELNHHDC
# In short: as §1
# ELF4 = ELF4 (Homo sapiens, UniProt Q99607 1-663); conditions: protein: recombinant; tags: N-terminal GST; dsDNA, one strand shown
# In short: as §1
# ELK4 = target: T9, ELK4 (Homo sapiens, UniProt P28324-2 1-405); conditions: protein: recombinant; tags: N-terminal GST; dsDNA, one strand shown
# T9 sequence: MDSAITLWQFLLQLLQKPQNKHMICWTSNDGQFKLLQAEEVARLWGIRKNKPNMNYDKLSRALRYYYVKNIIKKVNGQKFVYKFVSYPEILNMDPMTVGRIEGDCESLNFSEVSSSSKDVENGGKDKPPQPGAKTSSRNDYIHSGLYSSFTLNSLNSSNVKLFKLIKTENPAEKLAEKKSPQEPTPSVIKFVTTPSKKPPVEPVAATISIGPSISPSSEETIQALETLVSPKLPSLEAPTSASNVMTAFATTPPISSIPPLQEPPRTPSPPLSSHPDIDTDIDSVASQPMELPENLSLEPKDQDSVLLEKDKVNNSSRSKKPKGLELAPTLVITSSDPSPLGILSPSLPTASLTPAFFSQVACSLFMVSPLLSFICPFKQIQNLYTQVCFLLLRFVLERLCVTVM
# In short: as §1
# ETV2 = target: T10, ETV2 (Homo sapiens, UniProt O00321 1-342); conditions: protein: recombinant; tags: N-terminal GST; dsDNA, one strand shown
# T10 sequence: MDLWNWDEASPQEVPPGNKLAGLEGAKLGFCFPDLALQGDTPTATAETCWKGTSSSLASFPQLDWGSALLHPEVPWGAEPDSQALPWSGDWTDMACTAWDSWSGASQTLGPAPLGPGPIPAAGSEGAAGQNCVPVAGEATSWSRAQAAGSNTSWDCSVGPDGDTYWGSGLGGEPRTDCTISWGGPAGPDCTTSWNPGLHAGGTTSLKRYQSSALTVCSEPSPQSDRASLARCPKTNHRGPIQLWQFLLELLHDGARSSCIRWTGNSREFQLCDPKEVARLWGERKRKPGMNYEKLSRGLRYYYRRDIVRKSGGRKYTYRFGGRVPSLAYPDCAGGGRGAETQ
# In short: as §1
# ELF3 = target: T11, ELF3 (Homo sapiens, UniProt P78545 1-371); conditions: protein: recombinant; tags: N-terminal GST; dsDNA, one strand shown
# T11 sequence: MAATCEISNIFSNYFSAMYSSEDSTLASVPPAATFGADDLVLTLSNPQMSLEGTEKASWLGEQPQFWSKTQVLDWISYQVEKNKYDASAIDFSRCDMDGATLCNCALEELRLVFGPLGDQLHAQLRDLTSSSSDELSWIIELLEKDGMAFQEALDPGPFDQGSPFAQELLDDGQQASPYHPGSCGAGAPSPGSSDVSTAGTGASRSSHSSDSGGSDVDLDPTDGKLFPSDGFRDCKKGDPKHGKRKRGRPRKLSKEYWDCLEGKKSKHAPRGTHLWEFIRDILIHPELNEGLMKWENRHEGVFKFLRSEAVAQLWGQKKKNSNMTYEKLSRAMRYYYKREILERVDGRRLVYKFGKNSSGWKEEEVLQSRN
# In short: as §1
# CRX = CRX (Homo sapiens, UniProt O43186 1-299); conditions: protein: recombinant; tags: N-terminal GST; dsDNA, one strand shown
# In short: as §1
# ETV1 = ETV1 (Homo sapiens, UniProt P50549 1-477); conditions: protein: recombinant; tags: N-terminal GST; dsDNA, one strand shown
# In short: as §1
# ELF1, sequence (P32519 whole entry): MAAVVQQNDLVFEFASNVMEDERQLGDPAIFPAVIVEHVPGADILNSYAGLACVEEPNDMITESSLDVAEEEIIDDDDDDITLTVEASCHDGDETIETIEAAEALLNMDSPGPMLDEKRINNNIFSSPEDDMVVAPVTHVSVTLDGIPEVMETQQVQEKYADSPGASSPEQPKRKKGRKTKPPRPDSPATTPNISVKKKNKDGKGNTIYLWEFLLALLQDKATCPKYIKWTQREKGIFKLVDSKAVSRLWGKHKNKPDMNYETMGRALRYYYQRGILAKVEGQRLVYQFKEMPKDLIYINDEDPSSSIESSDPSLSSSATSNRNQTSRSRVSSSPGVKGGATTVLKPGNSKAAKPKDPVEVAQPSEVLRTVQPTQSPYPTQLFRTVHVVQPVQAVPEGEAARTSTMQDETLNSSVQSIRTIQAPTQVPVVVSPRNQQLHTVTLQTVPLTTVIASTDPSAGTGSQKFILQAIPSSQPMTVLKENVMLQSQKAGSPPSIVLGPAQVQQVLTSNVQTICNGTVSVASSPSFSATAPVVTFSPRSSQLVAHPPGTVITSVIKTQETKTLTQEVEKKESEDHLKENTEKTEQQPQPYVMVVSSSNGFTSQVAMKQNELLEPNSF
# SPIB, sequence (Q01892 whole entry): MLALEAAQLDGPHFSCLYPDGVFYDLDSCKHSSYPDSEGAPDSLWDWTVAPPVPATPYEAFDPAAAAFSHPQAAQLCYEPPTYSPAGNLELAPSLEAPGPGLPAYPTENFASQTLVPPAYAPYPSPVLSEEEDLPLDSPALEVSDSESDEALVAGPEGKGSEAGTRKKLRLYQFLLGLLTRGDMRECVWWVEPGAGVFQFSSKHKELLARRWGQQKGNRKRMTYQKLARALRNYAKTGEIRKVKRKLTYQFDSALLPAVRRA
# CRX, sequence (O43186 whole entry): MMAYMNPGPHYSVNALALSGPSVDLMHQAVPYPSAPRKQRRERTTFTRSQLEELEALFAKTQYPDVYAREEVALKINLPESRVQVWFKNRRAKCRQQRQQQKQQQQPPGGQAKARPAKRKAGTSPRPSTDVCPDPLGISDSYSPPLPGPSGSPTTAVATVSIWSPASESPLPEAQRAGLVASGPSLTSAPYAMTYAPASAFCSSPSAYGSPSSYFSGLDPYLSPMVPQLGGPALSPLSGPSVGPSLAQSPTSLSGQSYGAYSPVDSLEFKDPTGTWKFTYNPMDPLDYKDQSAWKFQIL
# HSF1, sequence (Q00613 whole entry): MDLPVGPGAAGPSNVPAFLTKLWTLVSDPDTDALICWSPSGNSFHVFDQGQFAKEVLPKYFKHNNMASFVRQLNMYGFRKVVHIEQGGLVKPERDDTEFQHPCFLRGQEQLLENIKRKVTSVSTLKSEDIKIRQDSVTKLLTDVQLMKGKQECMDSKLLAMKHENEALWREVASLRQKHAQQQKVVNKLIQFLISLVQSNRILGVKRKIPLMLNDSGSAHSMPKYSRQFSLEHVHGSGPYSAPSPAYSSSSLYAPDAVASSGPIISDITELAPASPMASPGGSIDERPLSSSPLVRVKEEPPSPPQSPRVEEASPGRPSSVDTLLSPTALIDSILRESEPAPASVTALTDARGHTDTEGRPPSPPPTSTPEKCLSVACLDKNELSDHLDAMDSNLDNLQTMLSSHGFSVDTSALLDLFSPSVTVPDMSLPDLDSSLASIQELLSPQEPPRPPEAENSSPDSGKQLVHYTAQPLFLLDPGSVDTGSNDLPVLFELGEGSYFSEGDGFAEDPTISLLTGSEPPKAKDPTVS
# ETV5, sequence (P41161 whole entry): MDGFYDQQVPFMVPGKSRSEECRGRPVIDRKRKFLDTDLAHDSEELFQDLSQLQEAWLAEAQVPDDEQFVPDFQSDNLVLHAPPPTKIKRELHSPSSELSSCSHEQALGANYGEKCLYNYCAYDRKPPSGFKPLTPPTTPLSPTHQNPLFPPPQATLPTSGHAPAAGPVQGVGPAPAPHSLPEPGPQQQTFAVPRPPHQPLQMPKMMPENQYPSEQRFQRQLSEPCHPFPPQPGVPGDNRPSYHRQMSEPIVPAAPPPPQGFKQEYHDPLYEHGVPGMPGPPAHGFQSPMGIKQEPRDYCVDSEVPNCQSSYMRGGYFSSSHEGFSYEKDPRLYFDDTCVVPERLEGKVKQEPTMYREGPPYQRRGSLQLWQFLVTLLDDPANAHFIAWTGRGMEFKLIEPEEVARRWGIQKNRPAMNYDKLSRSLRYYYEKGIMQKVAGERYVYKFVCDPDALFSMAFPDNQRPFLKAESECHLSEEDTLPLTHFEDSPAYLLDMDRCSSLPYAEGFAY
# ETV1, sequence (P50549 whole entry): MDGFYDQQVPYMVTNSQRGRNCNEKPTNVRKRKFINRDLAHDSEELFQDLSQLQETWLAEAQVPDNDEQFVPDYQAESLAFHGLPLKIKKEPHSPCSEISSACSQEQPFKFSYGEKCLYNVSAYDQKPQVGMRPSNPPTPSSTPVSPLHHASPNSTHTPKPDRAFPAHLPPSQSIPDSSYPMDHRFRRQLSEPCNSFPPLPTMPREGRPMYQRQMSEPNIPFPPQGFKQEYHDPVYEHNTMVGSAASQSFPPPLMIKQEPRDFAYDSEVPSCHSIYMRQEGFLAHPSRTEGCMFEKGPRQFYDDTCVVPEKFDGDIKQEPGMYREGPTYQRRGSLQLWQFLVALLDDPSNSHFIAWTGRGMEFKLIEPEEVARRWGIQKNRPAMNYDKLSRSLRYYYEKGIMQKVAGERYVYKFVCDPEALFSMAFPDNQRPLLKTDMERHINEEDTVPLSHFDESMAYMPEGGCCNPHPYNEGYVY
# ELF4, sequence (Q99607 whole entry): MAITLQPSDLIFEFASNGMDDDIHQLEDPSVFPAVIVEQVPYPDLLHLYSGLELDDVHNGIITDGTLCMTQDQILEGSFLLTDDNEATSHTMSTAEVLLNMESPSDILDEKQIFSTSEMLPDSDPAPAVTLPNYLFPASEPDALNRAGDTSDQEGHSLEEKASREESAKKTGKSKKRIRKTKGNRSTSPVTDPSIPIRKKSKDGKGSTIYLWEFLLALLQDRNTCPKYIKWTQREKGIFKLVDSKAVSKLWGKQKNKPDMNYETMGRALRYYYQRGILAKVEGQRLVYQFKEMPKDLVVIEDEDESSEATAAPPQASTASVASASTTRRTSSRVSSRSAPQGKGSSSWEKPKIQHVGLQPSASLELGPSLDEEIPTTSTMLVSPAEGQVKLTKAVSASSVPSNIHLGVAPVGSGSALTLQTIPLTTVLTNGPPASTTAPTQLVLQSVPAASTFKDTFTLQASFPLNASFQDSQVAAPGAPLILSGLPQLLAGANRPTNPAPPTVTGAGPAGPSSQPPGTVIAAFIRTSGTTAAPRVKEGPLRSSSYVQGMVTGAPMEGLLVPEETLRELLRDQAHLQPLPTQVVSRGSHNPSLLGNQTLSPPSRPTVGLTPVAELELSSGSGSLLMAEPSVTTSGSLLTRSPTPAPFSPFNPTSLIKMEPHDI
sequence,measurement,setting,value
CTCTTC,binding signal,FLI1,"1.62 fold enrichment (6-mer frequency, TF over GST control)"
same,binding signal,ELK1,"1.64 fold enrichment (6-mer frequency, TF over GST control)"
same,binding signal,GABPA,"1.66 fold enrichment (6-mer frequency, TF over GST control)"
same,binding signal,ERG,"1.71 fold enrichment (6-mer frequency, TF over GST control)"
same,binding signal,ELF1,"1.66 fold enrichment (6-mer frequency, TF over GST control)"
same,binding signal,EHF,"1.69 fold enrichment (6-mer frequency, TF over GST control)"
same,binding signal,SPI1,"1.6 fold enrichment (6-mer frequency, TF over GST control)"
same,binding signal,SPIB,"1.84 fold enrichment (6-mer frequency, TF over GST control)"
same,binding signal,ELK3,"1.66 fold enrichment (6-mer frequency, TF over GST control)"
same,binding signal,FEV,"1.73 fold enrichment (6-mer frequency, TF over GST control)"
same,binding signal,ETV5,"1.76 fold enrichment (6-mer frequency, TF over GST control)"
same,binding signal,HSF1,"1.25 fold enrichment (6-mer frequency, TF over GST control)"
same,binding signal,SPIC,"1.69 fold enrichment (6-mer frequency, TF over GST control)"
same,binding signal,ELF4,"1.68 fold enrichment (6-mer frequency, TF over GST control)"
same,binding signal,ELK4,"1.66 fold enrichment (6-mer frequency, TF over GST control)"
same,binding signal,ETV2,"1.71 fold enrichment (6-mer frequency, TF over GST control)"
same,binding signal,ELF3,"1.67 fold enrichment (6-mer frequency, TF over GST control)"
same,binding signal,CRX,"1.21 fold enrichment (6-mer frequency, TF over GST control)"
same,binding signal,ETV1,"1.71 fold enrichment (6-mer frequency, TF over GST control)"
